Laboratory results: PubChem BioAssay (NCATS)
Results filed as inconclusive are left out. The source made the active and inactive calls. Calls follow the shape of the dose curve; as a rule, active = well fitted curve in the direction sought with a large enough effect; inconclusive = small, poorly fitted or top-dose-only effect, or another doubt; inactive = no such curve, though single readings can be large; an effect the other way counts as inactive or inconclusive.

Key:
MCC-13 = experiment: qHTS assay to identify novel small-molecules to repurpose for Merkel cell carcinoma treatment (AID 1296009); conditions: MCC and control cell lines, CellTiter-Glo viability, 72 h; series mostly up to 46 µM; also: nearly all actives have a fitted effect of over 60% in size
Outline: (§1)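 Luminescence from CellTiter-Glo, read 10 min after addition at room temperature, reported viability following a 72 hr, 37 degree celsius treatment with NPC or MIPE compounds in titration; values normalized to plate controls.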

MCC-26 = experiment: as above; conditions: MCC and control cell lines, CellTiter-Glo viability, 72 h; series mostly up to 46 µM
Outline: as §1

MKL-1 = experiment: as above; conditions: MCC and control cell lines, CellTiter-Glo viability, 72 h; series mostly up to 46 µM
Outline: as §1

MKL-2 = experiment: as above; conditions: MCC and control cell lines, CellTiter-Glo viability, 72 h; series mostly up to 46 µM
Outline: as §1

NIH3T3 = experiment: as above; conditions: MCC and control cell lines, CellTiter-Glo viability, 72 h; at 44.8 µM (top of the series) unless noted
Outline: as §1

UISO = experiment: as above; conditions: MCC and control cell lines, CellTiter-Glo viability, 72 h; series mostly up to 46 µM
Outline: as §1

WaGa = experiment: as above; conditions: MCC and control cell lines, CellTiter-Glo viability, 72 h; series mostly up to 46 µM
Outline: as §1

C33A = experiment: Primary qHTS to identify gynecologic anti-cancer compounds using libraries of approved drugs and bioactive compounds (AID 1345084); conditions: Gynecologic cancer cell panel viability, ATPlite luminescence, 48 h; series mostly up to 57.5 µM; also: nearly all actives have a fitted effect of over 55% in size
Outline: (§2)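 Cells, 1,000 per well, plated 16 h, then exposed 48 h at 37 C to compounds. Viability by ATPlite luminescence after 15 min at room temperature.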

CAOV3 = experiment: as above; conditions: Gynecologic cancer cell panel viability, ATPlite luminescence, 48 h; series mostly up to 57.5 µM
Outline: as §2

CASKI = experiment: as above; conditions: Gynecologic cancer cell panel viability, ATPlite luminescence, 48 h; series mostly up to 57.5 µM
Outline: as §2

Es-2 = experiment: as above; conditions: Gynecologic cancer cell panel viability, ATPlite luminescence, 48 h; series mostly up to 57.5 µM
Outline: as §2

HeLa = experiment: as above; conditions: Gynecologic cancer cell panel viability, ATPlite luminescence, 48 h; series mostly up to 57.5 µM
Outline: as §2

Hek293T = experiment: as above; conditions: Gynecologic cancer cell panel viability, ATPlite luminescence, 48 h, control line for the selectivity index; series mostly up to 57.5 µM
Outline: as §2

JEG-3 = experiment: as above; conditions: Gynecologic cancer cell panel viability, ATPlite luminescence, 48 h; series mostly up to 57.5 µM
Outline: as §2

OV90 = experiment: as above; conditions: Gynecologic cancer cell panel viability, ATPlite luminescence, 48 h; series mostly up to 57.5 µM
Outline: as §2

PA-1 = experiment: as above; conditions: Gynecologic cancer cell panel viability, ATPlite luminescence, 48 h; series mostly up to 57.5 µM
Outline: as §2

Tov-21-G = experiment: as above; conditions: Gynecologic cancer cell panel viability, ATPlite luminescence, 48 h; series mostly up to 57.5 µM
Outline: as §2

Tov112D = experiment: as above; conditions: Gynecologic cancer cell panel viability, ATPlite luminescence, 48 h; series mostly up to 57.5 µM
Outline: as §2

[1] = Drug repurposing screens with cells derived from glioblastoma tumor samples (AID 1345199); conditions: GBM patient neurospheres viability, ATP luminescence, 48 h; also: nearly all actives have a fitted effect of over 40% in size; also: potency is read from the fitted curve at half-maximal effect
Outline: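 Primary testing used CD133+ neurospheres from four GBM patients, seven concentrations, 48 h exposure and ATP-based viability; confirmation added three slower-growing patient lines.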

SKOV3 = experiment: Primary qHTS to identify gynecologic anti-cancer compounds using libraries of approved drugs and bioactive compounds (AID 1345084); conditions: Gynecologic cancer cell panel viability, ATPlite luminescence, 48 h; series mostly up to 57.5 µM; also: nearly all actives have a fitted effect of over 55% in size
Outline: as §2

[2] = at 45.9 µM (top of the series), tumour line B
[3] = at 45.9 µM (top of the series), tumour line D
[4] = at 46.1 µM (top of the series), tumour line C
[5] = at 46 µM (top of the series), tumour line A
% is scaled to controls: 0 for no effect and ±100 for the full control effect.

Cc1ccsc1/C=C/C1=NCCCN1C
inactive: outcome (MCC-13) | outcome (MCC-26) | outcome (MKL-1) | outcome (MKL-2) | outcome (NIH3T3) | outcome (UISO) | outcome (WaGa) | outcome (C33A) | outcome (CAOV3) | outcome (CASKI) | outcome (Es-2) | outcome (HeLa) | outcome (Hek293T) | outcome (JEG-3) | Potency (OV90) | outcome (PA-1) | outcome (Tov-21-G) | outcome (Tov112D) | activity, negative = cell killing ([1]; at 20 µM (top of the series), tumour line C) -9.86% | activity, negative = cell killing ([1]; at 21.2 µM (top of the series), tumour line B) -2.99% | activity, negative = cell killing ([1]; at 21.2 µM (top of the series), tumour line D) -7.19% | activity, negative = cell killing ([1]; at 21.3 µM (top of the series), tumour line A) -22.2%

C[N+](C)(C)CC[N+]1(C)Cc2c(Cl)c(Cl)c(Cl)c(Cl)c2C1
inactive: outcome (MCC-13) | outcome (MCC-26) | outcome (MKL-1) | outcome (MKL-2) | outcome (UISO) | outcome (WaGa) | outcome (C33A) | outcome (CAOV3) | outcome (CASKI) | outcome (Es-2) | outcome (HeLa) | outcome (Hek293T) | outcome (JEG-3) | Potency (OV90) | outcome (PA-1) | outcome (SKOV3) | outcome (Tov-21-G) | outcome (Tov112D) | activity, negative = cell killing [1, 2] -5.4% | activity, negative = cell killing [1, 3] -17.9% | activity, negative = cell killing [1, 4] -19.9%

NC(=O)N[C@@H](CCC(=O)O)C(=O)O
inactive: outcome (MCC-13) | outcome (MCC-26) | outcome (MKL-1) | outcome (MKL-2) | outcome (NIH3T3) | outcome (UISO) | outcome (WaGa) | outcome (C33A) | outcome (CAOV3) | outcome (CASKI) | outcome (Es-2) | outcome (Hek293T) | outcome (JEG-3) | Potency (OV90) | outcome (SKOV3) | activity, negative = cell killing [1, 2] -6.35% | activity, negative = cell killing [1, 3] -8.74% | activity, negative = cell killing [1, 5] -22.8% | activity, negative = cell killing [1, 4] -19.7%

Nc1ncnc(Nc2ccccc2)n1
inactive: outcome (MCC-13) | outcome (MCC-26) | outcome (MKL-1) | outcome (MKL-2) | outcome (NIH3T3) | outcome (UISO) | outcome (WaGa) | outcome (C33A) | outcome (CAOV3) | outcome (CASKI) | outcome (Es-2) | outcome (HeLa) | outcome (Hek293T) | outcome (JEG-3) | outcome (PA-1) | outcome (SKOV3) | outcome (Tov-21-G) | outcome (Tov112D) | activity, negative = cell killing [1, 2] -14.8% | activity, negative = cell killing [1, 3] -23.1% | activity, negative = cell killing [1, 4] -21.6%

O=C(NCCCN1CCOCC1)c1ccc(Cl)cc1
inactive: outcome (MCC-13) | outcome (MCC-26) | outcome (MKL-1) | outcome (MKL-2) | outcome (NIH3T3) | outcome (UISO) | outcome (WaGa) | outcome (C33A) | outcome (CASKI) | outcome (Es-2) | outcome (HeLa) | outcome (Hek293T) | outcome (JEG-3) | Potency (OV90) | outcome (PA-1) | outcome (SKOV3) | outcome (Tov-21-G) | outcome (Tov112D) | activity, negative = cell killing [1, 2] -1.61% | activity, negative = cell killing [1, 3] -16.9% | activity, negative = cell killing [1, 5] -28.4% | activity, negative = cell killing [1, 4] -13.2%

O=C1CC[C@@H](C(=O)O)N1
inactive: outcome (MCC-13) | outcome (MCC-26) | outcome (MKL-1) | outcome (MKL-2) | outcome (UISO) | outcome (WaGa) | outcome (C33A) | outcome (CAOV3) | outcome (CASKI) | outcome (Es-2) | outcome (HeLa) | outcome (Hek293T) | outcome (JEG-3) | Potency (OV90) | outcome (PA-1) | outcome (SKOV3) | outcome (Tov-21-G) | outcome (Tov112D) | activity, negative = cell killing [1, 2] -10.6% | activity, negative = cell killing [1, 3] -16.2% | activity, negative = cell killing [1, 4] 1.94%

Cc1ncc(CO)c(CN)c1O
inactive: outcome (MCC-13) | outcome (MCC-26) | outcome (MKL-1) | outcome (MKL-2) | outcome (NIH3T3) | outcome (UISO) | outcome (WaGa) | outcome (C33A) | outcome (CAOV3) | outcome (CASKI) | outcome (Es-2) | outcome (HeLa) | outcome (Hek293T) | outcome (Tov-21-G) | outcome (Tov112D) | activity, negative = cell killing [1, 2] 0.478% | activity, negative = cell killing [1, 3] 6.58% | activity, negative = cell killing [1, 5] -23.9% | activity, negative = cell killing [1, 4] -87%

Cc1cc(-n2nc3ccc(Cl)cc3n2)c(O)c(C(C)(C)C)c1
inactive: outcome (MCC-13) | outcome (MCC-26) | outcome (MKL-1) | outcome (MKL-2) | outcome (UISO) | outcome (WaGa) | outcome (C33A) | outcome (CAOV3) | outcome (CASKI) | outcome (Es-2) | outcome (HeLa) | outcome (Hek293T) | outcome (JEG-3) | Potency (OV90) | outcome (PA-1) | outcome (SKOV3) | outcome (Tov-21-G) | outcome (Tov112D) | activity, negative = cell killing [1, 2] -1.32% | activity, negative = cell killing [1, 3] -14.3%
active: Potency ([1]; tumour line A) 7.94 µM

CC[C@H](C)[C@H](N)C(=O)O
inactive: outcome (MCC-13) | outcome (MCC-26) | outcome (MKL-1) | outcome (MKL-2) | outcome (UISO) | outcome (WaGa) | outcome (C33A) | outcome (CAOV3) | outcome (CASKI) | outcome (Es-2) | outcome (HeLa) | outcome (Hek293T) | outcome (JEG-3) | Potency (OV90) | outcome (PA-1) | outcome (SKOV3) | outcome (Tov-21-G) | outcome (Tov112D) | activity, negative = cell killing [1, 2] -7% | activity, negative = cell killing [1, 3] 0.894% | activity, negative = cell killing [1, 4] 2.32%

Cc1cccc(C(=O)O)c1O
inactive: outcome (MCC-13) | outcome (MCC-26) | outcome (MKL-1) | outcome (MKL-2) | outcome (NIH3T3) | outcome (UISO) | outcome (WaGa) | outcome (C33A) | outcome (CAOV3) | outcome (CASKI) | outcome (JEG-3) | Potency (OV90) | outcome (PA-1) | outcome (SKOV3) | outcome (Tov112D) | activity, negative = cell killing [1, 2] -1.64% | activity, negative = cell killing [1, 3] -5.93% | activity, negative = cell killing [1, 5] -19.5% | activity, negative = cell killing [1, 4] -18.8%

C[C@H]1COc2c(C3(N)CC3)c(F)cc3c(=O)c(C(=O)O)cn1c23
inactive: outcome (MCC-13) | outcome (MCC-26) | outcome (MKL-1) | outcome (MKL-2) | outcome (UISO) | outcome (WaGa) | outcome (C33A) | outcome (CAOV3) | outcome (CASKI) | outcome (Es-2) | outcome (HeLa) | outcome (Hek293T) | outcome (JEG-3) | Potency (OV90) | outcome (PA-1) | outcome (SKOV3) | outcome (Tov-21-G) | outcome (Tov112D) | activity, negative = cell killing [1, 2] -13.2% | activity, negative = cell killing [1, 4] -15.1%

CCCC(O)C(CC)CO (stereo not drawn)
inactive: outcome (MCC-13) | outcome (MCC-26) | outcome (MKL-1) | outcome (MKL-2) | outcome (NIH3T3) | outcome (UISO) | outcome (WaGa) | outcome (C33A) | outcome (CAOV3) | outcome (CASKI) | outcome (Es-2) | outcome (HeLa) | outcome (Hek293T) | outcome (JEG-3) | Potency (OV90) | outcome (SKOV3) | outcome (Tov-21-G) | outcome (Tov112D) | activity, negative = cell killing [1, 2] -12.1% | activity, negative = cell killing [1, 3] -1.2% | activity, negative = cell killing [1, 5] -19.9% | activity, negative = cell killing [1, 4] 1.39%
